High-throughput results as filed in PubChem BioAssay.
Shown are actives, neighbours in structure and some others; about 2.8% of the full set was active somewhere.
MsrA act – activates bovine MsrA enzyme | purified bovine MsrA, absorbance read-out | activation, % at 10.6 µM | hit rate 0.3% among 360,000 | AID 602163; in the data active means activation above about 7.5%
SMARCA2 act – activators of SMARCA2 function; MG213 cells, MMTV-luciferase reporter, dexamethasone, overnight; activation, % at 9.1 µM; AID 652017; hit rate 1% among 370,000; in the data active means activation above about 7.8%
KLK7 zymogen act – activates the human kallikrein-7 zymogen | purified proKLK7, EDANS-DABCYL substrate fluorescence; 100% is mature enzyme control, 0% vehicle | hit rate 0.9% among 370,000 | P49862 | activation, % at 7 µM;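 active means activation above the mean of all tested compounds plus 3 SD, computed per campaign excluding outliers beyond control limits, cut at about 13% in these data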
Target sequence (P49862 whole entry, looked up): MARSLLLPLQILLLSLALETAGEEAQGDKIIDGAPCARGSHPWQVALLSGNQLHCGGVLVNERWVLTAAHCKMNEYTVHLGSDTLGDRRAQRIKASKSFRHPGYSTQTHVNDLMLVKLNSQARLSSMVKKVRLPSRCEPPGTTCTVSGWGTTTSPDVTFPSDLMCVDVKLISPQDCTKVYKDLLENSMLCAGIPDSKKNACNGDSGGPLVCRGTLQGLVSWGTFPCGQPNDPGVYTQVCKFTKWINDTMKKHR
MsrA inh – inhibitors of bovine MsrA; purified bovine MsrA, absorbance read-out; inhibition, % at 15.5 µM; hit rate 0.75% among 360,000; in the data active means inhibition above about 4.5%
proKLK7 act conf – proKLK7 activation, confirmation; shares compounds with KLK7 zymogen act; purified proKLK7, EDANS-DABCYL substrate fluorescence; scaled: vehicle 0, mature enzyme 100; activation, % at 7 µM; hit rate 68% among 3,200;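 active means activation, as change over the incubation, above the mean of all tested compounds plus 3 SD, cut at about 13% in these data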
EDANS interfere – optically interferes with EDANS-DABCYL signal, flagging KLK7 hits; shares compounds with KLK7 zymogen act; activation, % at 7 µM; hit rate 80% among 3,200; EDANS-DABCYL substrate fluorescence interference, no enzyme, 4 h; solvent 0%, active enzyme control 100%;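 active means activation above the all-compound mean plus 3 SD, ignoring values outside control-based bounds, cut at about 4.8% in these data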;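 further: value is the 4 h activation minus the activation read at time zero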
K7 EDANS ctr – EDANS fluorescence interference in dose response, no enzyme | shares compounds with KLK7 zymogen act | EDANS-DABCYL peptide fluorescence interference | EC50, µM | hit rate 20% among 250 | AID 720493;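 active means compounds that raise the fluorescence signal in this interference counterscreen, with EC50 at or below 10 µM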;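 further: intact quenched peptide substrate alone read at 355 nm excitation and 520 nm emission; signal is fluorescence gain from T0 to T4 after four hours at room temperature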
Large screens that a line does not name were inactive (follow-up assays come after a bar, where shown).

CC(=O)N1CCN(c2ccc(NC(=O)c3ccccc3Cl)cc2)CC1	none
C[C@H]1CN([C@@H](C)CO)C(=O)CCCn2cc(nn2)CO[C@@H]1CN(C)S(=O)(=O)c1ccc(F)cc1	none (no result: MsrA act)
COc1cc(CC(=O)O)c([N+](=O)[O-])cc1OC	none
COc1cc(OC)c(-c2nnc(-c3ccc(OC)c(OC)c3OC)o2)cc1OC	KLK7 zymogen act 13 | proKLK7 act conf inactive | EDANS interfere inactive
O=C(Nc1cccc2c1[nH]c1ccccc12)C(F)(F)F	KLK7 zymogen act 21 | proKLK7 act conf 16 | EDANS interfere 12 | K7 EDANS ctr inactive
CC(=O)C1C(=O)C=C(c2cccs2)CC1c1ccccc1 (stereo not given)	none
O=C(O)c1ccc(Nc2ccc([N+](=O)[O-])c3nonc23)cc1	none
COCCCn1c(C(=O)N2CCOCC2)cc2c(=O)n3cccc(C)c3nc21	KLK7 zymogen act 19 | proKLK7 act conf 17 | EDANS interfere 18
Cc1nc2sc(C(=O)NCc3nccs3)c(N)c2c(C)c1Cl	KLK7 zymogen act 84 (no result: MsrA act, MsrA inh) | proKLK7 act conf 63 | EDANS interfere 68
Cc1cc(=O)oc2cc(OC(=O)CCCCCN3C(=O)c4ccccc4C3=O)ccc12	KLK7 zymogen act 63.3 | proKLK7 act conf 405.3 | EDANS interfere 336.5
Cc1cc(C)n(-c2ccc(C(=O)N3CCN(S(=O)(=O)c4ccc(OC(F)(F)F)cc4)CC3)cc2)n1	none
CC(C)OCCCn1c(=NC(=O)c2cccs2)c(C#N)cc2c(=O)n3ccccc3nc21	KLK7 zymogen act 54 | proKLK7 act conf 68 | EDANS interfere 63
CCOC(=O)C1=CCN(S(=O)(=O)c2ccc(C)cc2)C1c1ccc(C)cc1 (stereo not given)	none
CCCn1c(=O)c(C(=O)OCC)c(O)c2cc(Br)ccc21	none
CCc1cc(=O)oc2cc(C)c(CN3CCCC3)c(O)c12	none
O=c1cc(CN2CCN(Cc3ccccc3)CC2)c2ccc(O)cc2o1	KLK7 zymogen act 71 | proKLK7 act conf 65 | EDANS interfere 72
CC(=O)Nc1oc(-c2cccc3ccccc23)nc1C#N	KLK7 zymogen act 78 | proKLK7 act conf 72 | EDANS interfere 72
CN(C)S(=O)(=O)c1ccc(-c2cn3ccccc3n2)cc1	KLK7 zymogen act 30 | proKLK7 act conf 22 | EDANS interfere 31
Cc1ccc2nc(-c3ccc(NC(=O)CSc4nnc(-c5cc(C)[nH]n5)n4N)cc3)sc2c1	KLK7 zymogen act 33 (no result: MsrA act, MsrA inh) | proKLK7 act conf inactive | EDANS interfere inactive
C#CCN(C[C@H]1[C@H](OC(=O)NCc2ccccc2F)[C@H](OC(=O)NCc2ccccc2F)C[C@@H](C(=O)OC)[C@H]1C(=O)OC)S(=O)(=O)c1ccc(C)cc1	none
c1ccc(CNc2nc(Oc3ccncc3)c3sccc3n2)cc1	KLK7 zymogen act 15 | proKLK7 act conf inactive | EDANS interfere 4.9
CCOc1ccc2[nH]c(=O)c(CN(CCCN3CCOCC3)Cc3nnnn3Cc3ccc(OC)cc3)cc2c1	none
COc1ccc(OC)c(/C=C/C(=O)N2C(=O)c3cccc(N)c3C2=O)c1	KLK7 zymogen act 44 | proKLK7 act conf 654 | EDANS interfere 689
CC1CCCCN1Cc1c(O)ccc2c(=O)c(-c3ccccc3)coc12 (stereo not given)	KLK7 zymogen act 34 | proKLK7 act conf 71 | EDANS interfere 69
CC(C)(C)NC(=O)C(=O)N/N=C/c1ccc(Br)cc1	none
CCOc1ccc(CNC(=O)C2CCN(c3nnc(C)c4c(C)n(-c5ccc(C)cc5)nc34)CC2)cc1	none
CC(=O)Oc1ccc2c(C)cc(=O)oc2c1	KLK7 zymogen act 60.2 | proKLK7 act conf 540.0 | EDANS interfere 531.4
COCCCn1c(C(=O)NCCN2CCOCC2)cc2c(=O)n3ccccc3nc21	KLK7 zymogen act 83 | proKLK7 act conf 72 | EDANS interfere 75
CCc1cc(=O)oc2c(CNCc3ccccc3F)c(O)c(Cl)cc12	KLK7 zymogen act 36 | proKLK7 act conf 61 | EDANS interfere 66
CCNC(=O)C1(C)CCCN(Cc2ccc(Oc3ccccc3)cc2)C1 (stereo not given)	none
